# VDR inhibitor: blocks the human vitamin D receptor | Potency, µM, for inactives: max response, negative = inhibition, usual class: inhibitors | P11473 | VDR-SRC2-3 peptide fluorescence polarization, 2 h | 400,000 compounds, 0.93% hits; note: % is set by controls: 0 for no effect and ±100 for the full control effect
# Target sequence (P11473 whole entry, looked up): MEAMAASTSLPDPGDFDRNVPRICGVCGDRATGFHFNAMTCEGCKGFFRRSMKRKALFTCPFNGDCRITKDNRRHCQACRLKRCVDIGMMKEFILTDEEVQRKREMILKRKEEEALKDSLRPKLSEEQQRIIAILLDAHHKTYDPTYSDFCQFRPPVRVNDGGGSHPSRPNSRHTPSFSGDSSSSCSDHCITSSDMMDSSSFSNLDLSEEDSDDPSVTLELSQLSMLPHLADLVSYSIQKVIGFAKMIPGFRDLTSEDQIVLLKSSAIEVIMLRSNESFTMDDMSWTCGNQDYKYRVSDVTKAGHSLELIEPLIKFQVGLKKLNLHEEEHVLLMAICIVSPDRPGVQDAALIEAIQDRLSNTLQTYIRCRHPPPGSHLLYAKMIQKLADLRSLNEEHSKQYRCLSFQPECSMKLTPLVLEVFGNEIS
#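 Signal is fluorescence polarization, reporting how far test compounds block the interaction of VDR with the SRC2-3 coregulator peptide after a 2 h room-temperature incubation.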
# Vif-A3F inh: Vif-A3F binding inhibition. HeLa A3F-eYFP + Vif (tagged APOBEC3F with the HIV-1 protein that degrades it), YFP fluorescence increase. Potency, µM (top dose mostly 46.1 µM), for the others: at the top dose activity, negative = active. 390,000 compounds, 0.2% hits; note: % of control where 0% means no effect; nearly all actives have a fitted effect of over 65% in size
#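 HeLa cells stably expressing Vif plus C-terminally eYFP-tagged A3F were seeded, incubated overnight at 37 deg C, dosed with compound, incubated overnight again at 37 deg C. Yellow fluorescence (Ex 488/Em 500-530) reported blocked Vif-mediated A3F-eYFP degradation.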
# Vif-APOBEC3G blk: inhibitors of Vif-APOBEC3G interaction | Q9HC16 | Potency, µM (titrated, usually from 46.1 µM), for the others: at the highest dose activity, negative = active, hits mostly inhibitors | 410,000 compounds, 0.076% hits | HeLa A3G-eYFP + Vif (tagged APOBEC3G with the HIV-1 protein that degrades it), YFP fluorescence, overnight | AID 602310; note: % is set by controls: 0 for no effect and ±100 for the full control effect; nearly all actives have a fitted effect of over 60% in size
#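 Read-out is eYFP fluorescence (Ex 488/Em 500-530) from Vif-expressing HeLa A3G-eYFP cells; more signal means A3G escaped Vif-mediated degradation. Cells plated overnight, compound pinned in, incubated overnight at 37 deg C.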
# TrxR1 substrate: is turned over as a substrate by rat TrxR1; O89049; purified TrxR1 substrate turnover, NADPH consumption readout; Potency, µM (doses to about 114 µM), for inactives: at the highest dose activity change, negative = substrate turnover; 390,000 compounds, 0.01% hits; AID 588456; note: % is set by controls: 0 for no effect and ±100 for the full control effect; nearly all actives have a fitted effect of over 50% in size
#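 Rat TrxR1, dispensed at 90 nM, was prereduced with 400 uM NADPH (final) for 5 min at ~22 deg C, then incubated with compound 15 min before 400 uM selenite. A first-read NADPH fluorescence drop versus no-compound background flagged substrates.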
# rTrxR1 inhibitor: blocks rat thioredoxin reductase 1; recombinant rTrxR1, NADPH fluorescence consumption, selenite substrate; Potency, µM (doses to about 114 µM), inactives show top-dose activity change, negative = inhibition, most hits filed as inhibitors; O89049; 390,000 compounds, 1% hits; note: % is set by controls: 0 for no effect and ±100 for the full control effect; nearly all actives have a fitted effect of over 65% in size
#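 Rat TrxR1 (90 nM in the dispensed reagent) was pre-reduced with 400 uM NADPH for 5 min at room temperature, then incubated with compound for 15 min. After 400 uM selenite was added, NADPH fluorescence (Ex 340/Em 450 nm) was followed for 8 min.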
# * hit, by the source's call; i = inactive; u = inconclusive; x = no result given; ! = a repeat was not active; [ ] = dose if it differs, or a comment. The list is not random: actives were taken first. Their share in the collection is about 1.8%. Calls come from the whole dose curve; as a rule, active = well fitted curve in the direction sought with a large enough effect; inconclusive = small, poorly fitted or top-dose-only effect, or another doubt; inactive = no such curve, though single readings can be large; an effect the other way counts as inactive or inconclusive. Potency is the fitted concentration of half-maximal effect.
SMILES,VDR inhibitor,Vif-A3F inh,Vif-APOBEC3G blk,TrxR1 substrate,rTrxR1 inhibitor
O=C(NC(=S)Nc1ccc(Cl)c(C(=O)O)c1)c1ccc(OCc2ccccc2)cc1,-26%,8%,0%,-2%,-52%
CC(=O)Nc1nc2n(n1)C(c1ccc(F)cc1)C=C(c1ccccc1)N2 (centres undefined),-4%,-5%,0%,17%,u
O=C(Cc1ccccc1)NO,-2%,x,x,8%,17%
CCCCOc1cccc(C(=O)Nc2cc3nn(-c4ccc(F)cc4)nc3cc2C)c1,-17%,3%,0%,23%,36%[11.4 µM]
O=C(COC(=O)Cc1ccsc1)Nc1cccc(F)c1,89µM*,-1%,0%,-2%,15%
Cc1cc(C)c2c(=O)n(CC(=O)NC3CCCC3)sc2n1,10µM*,1%,-9%,u,u
O=S(=O)(C/C(=C/CO)S(=O)(=O)c1ccccc1)c1ccccc1,u,-1%,u,10%,2.2µM*
Cc1ccc(NC(=O)Nc2nnc(SCC(=O)N(C(C)C)C(C)C)s2)cc1,19%,5%,-13%,0%[57.1 µM],0%[57.1 µM]
Cc1ccc(S(=O)(=O)SC/C=C/CSS(=O)(=O)c2ccc(C)cc2)cc1,45µM*,10%,-7%,-17%,-25%
O=C1c2sc3nc4ccccc4n3c2C(=O)N1c1ccccc1Cl,-4%,3%,1%,-6%,4µM*
O=c1[nH]c2cc3c(cc2cc1CN(Cc1cccs1)Cc1nnnn1Cc1ccco1)OCCO3,u,u,u,27%,16µM*
CC(=O)N1CCN(c2ccc(NCc3ccc(-c4ccc(Br)cc4)o3)cc2)CC1,79µM*,-11%,-17%,0%,-1%
CCCc1nnc(NC(=S)Nc2ccccc2)s1,-8%,-1%,-3%,-4%[57.1 µM],-11%[57.1 µM]
c1ccc2c(c1)CN1CCCC1=N2,-2%,21%,5%,3%,30%
NC(=O)Nc1cccc2ccccc12,-24%,8%,1%,6%[57.1 µM],-2%[57.1 µM]
COc1ccc(C2NC(c3ccc4c(c3)OCO4)=CC(c3ccccc3O)N2)cc1OC (centres undefined),-21%,x,-3%,-2%[0.0914 µM],-15%
Cc1nc2ccc(C(=O)OC(C)C(=O)c3c(C)[nH]c4ccccc34)cc2nc1C (centres undefined),x,x,0%,-6%,-3%
Cc1ccc(NC(=O)CSc2ncc3c(n2)-c2ccccc2N(C)S3(=O)=O)c(Cl)c1,-2%,-20%,u,11%[57.1 µM],33%[57.1 µM]
Cc1ccc(Cl)cc1NC(=S)Nn1cnnc1,79µM*,3%,3%,-4%,u
CCCCC[C@@H](/C=C/C1C(=O)C=C[C@H]1C/C=C\CCCC(=O)O)OC(C)=O (some centres undefined),79µM*,3%,-14%,-7%,u
Cc1ccc(CN(C)C(=O)c2ccccc2NC(=O)c2ccccc2)o1,11%,-5%,-13%,-2%,28µM*
O=C(CNC(=O)c1ccccc1)NCC(=O)OCC(=O)c1ccc2ccccc2c1,-18%,x,-2%,24%[0.0914 µM],26%
COC(CN(C(=O)CCl)C(C(=O)NC1CCCCC1)c1ccc(C)cc1)OC (centres undefined),-8%,-6%,-1%,3%,40µM*
COCCn1c(=S)[nH]c2cc(C(=O)N3CCN(Cc4ccccc4)CC3)ccc2c1=O,7%,x,x,0%,u
CCNCc1ccccc1OCc1ccccc1,-2%,5%,6%,2%,-3%
SMILES,VDR inhibitor,Vif-A3F inh,Vif-APOBEC3G blk,TrxR1 substrate,rTrxR1 inhibitor
Nc1nc[nH]c(=O)c1N,x,x,2%,-2%,-5%
COc1ccc2c(c1)C=C/C2=C/c1ccc(N(C)C)cc1,x,x,-1%,-12%,-16%
Nc1c(C(=O)N2CCOCC2)sc(=S)n1-c1ccccc1,50µM*,-5%,0%,-4%,-31%[57.1 µM]
O=c1cnc2cncnc2n1Cc1ccccc1Cl,40µM*,x,x,x,x
Cc1ccc(-c2nc(CS(=O)(=O)CC(=O)NC3CCCCCC3)c(C)o2)cc1,0%,0%,3%,7%,79µM*
COc1ccc2c(c1)CCc1cc(C(=O)O)sc1-2,10%,-5%,1%,i,45µM*
Cc1cccc(Cn2ncc(Cl)c(Cl)c2=O)c1,-5%,0%,u,-7%,50µM*
c1cncc(-c2nc(-c3ccco3)cs2)c1,-14%,-2%,0%,13%[57.1 µM],35µM*
Cc1ccc2c(Sc3ccc(Cl)cc3)c(C(=O)N3CCC(C)CC3)[nH]c2c1,1%,u,3%,0%,6%
Cc1ccc(/C=C2/NC(=O)N(Cc3ccccc3)C2=O)o1,89µM*,u,-23%,3%[11.4 µM],1%[11.4 µM]
O=C(C[N+]1(CCc2ccccc2)CCOCC1)c1ccccc1,x,x,-1%,7%,13%
COc1ccc(/C=C(/C(=O)c2cccs2)N2C=CC=CC2=C(C#N)C#N)cc1,u,u,u,2%,0.11µM*
CCc1nnc(NS(=O)(=O)c2ccc(NC(=O)c3ccc(Cl)cc3)cc2)s1,-13%,-3%,-3%,0%,24%
CCOC(=O)C1=C(COC(=O)c2ccc([N+](=O)[O-])o2)NC(=O)NC1C (centres undefined),2%,1%,-9%,-2%,28µM*
Cc1ccc(Nc2ccc(NCc3ccccc3)nn2)cc1C,-9%,-5%,2%,-9%,-5%
COC(=O)c1nc(N2CCN(S(=O)(=O)c3ccc(C)cc3)CC2)c2ccccc2n1,-21%,x,x,-7%,u
Cc1cnccn1,x,x,2%,2%,-11%
O=C(C[n+]1ccncc1)c1cccc2ccccc12,x,x,-4%,-1%,-1%
CCCCCC(O)(CCN1CCCCC1)c1ccc(OCC)cc1 (centres undefined),u,-5%,1%,9%[57.1 µM],8.9µM*
CCOC(=O)c1ccc(NC(=O)/C=C/c2cccs2)cc1,33%,9%,-2%,79µM*,-35%
COc1ccc(-n2c(N)c(C(=O)NCC3CCCO3)sc2=S)cc1 (centres undefined),5%,-2%,-1%,0%[57.1 µM],6%[57.1 µM]
CC(C)NC(=O)CCN1C(=O)c2ccccc2Sc2ncccc21,-15%,3%,3%,4%,24%
COc1ccc(NC2c3ccccc3C(=O)N2Cc2ccco2)cc1OC (centres undefined),-3%,-206%,0%,5%[57.1 µM],21%
Cc1ccc(CN(CC2CCCO2)C(=O)CN2C(=O)C(C(C)C)Oc3ccccc32)o1 (centres undefined),u,-5%,6%,-2%,10µM*
COc1ccc(-c2nc3ccccc3[nH]2)cc1,7%,-9%,-4%,30%,20%
O=C(/C=C/c1ccc2c(c1)OCO2)c1cccs1,20µM*,x,x,x,x

# Assay outcomes as filed in PubChem.
